From PubChem
Shown are actives, neighbours in structure and some others; about 12% of the full set was active somewhere.
HP1b chromo inh: blocks HP1-beta chromodomain binding to methylated histone tails | AlphaScreen HP1-beta / biotin-H3K9me3 peptide binding | AID 540317 | Potency, µM (highest dose often 114 µM), without a hit: at the highest dose activity change, negative = inhibition, usual class: inhibitors | 390,000 tested, 0.56% active; note: nearly all actives have a fitted effect of over 70% in size
Target sequence (P83916 whole entry, looked up): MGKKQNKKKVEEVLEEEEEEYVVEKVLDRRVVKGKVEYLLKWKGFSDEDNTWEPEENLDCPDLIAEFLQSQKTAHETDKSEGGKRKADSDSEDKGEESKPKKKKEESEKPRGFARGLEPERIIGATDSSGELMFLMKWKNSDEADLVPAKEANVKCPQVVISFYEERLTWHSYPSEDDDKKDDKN
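Compound inhibition of the preformed complex between 50 nM HP1-beta and 50 nM biotinylated H3K9me3 peptide was read by AlphaScreen. Buffer was PBS pH 7.4 with 0.01% Tween-20. Incubations ran 30 min at room temperature, with 10 ug/mL donor/acceptor beads.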
JMJD2A Tudor: JMJD2A Tudor domain (human) inhibition. AID 504339. Potency, µM (titrated, usually from 114 µM), for the others: at the top dose activity change, negative = inhibition, usual class: inhibitors. AlphaScreen JMJD2A-Tudor / H3K4me3 peptide binding. O75164. 390,000 tested, 4.4% active; note: % is set by controls: 0 for no effect and ±100 for the full control effect; nearly all actives have a fitted effect of over 50% in size
G9a inh: inhibitors of human histone lysine methyltransferase G9a. Q96KQ7. G9a H3K9 monomethylation, AlphaScreen, 2 h. Potency, µM (series often up to 102 µM), for inactives: at the highest dose activity, negative = inhibition, usual class: inhibitors. 350,000 tested, 8.8% active. AID 504332; note: % is set by controls: 0 for no effect and ±100 for the full control effect; nearly all actives have a fitted effect of over 75% in size
Target sequence (Q96KQ7 913-1193 limits assumed): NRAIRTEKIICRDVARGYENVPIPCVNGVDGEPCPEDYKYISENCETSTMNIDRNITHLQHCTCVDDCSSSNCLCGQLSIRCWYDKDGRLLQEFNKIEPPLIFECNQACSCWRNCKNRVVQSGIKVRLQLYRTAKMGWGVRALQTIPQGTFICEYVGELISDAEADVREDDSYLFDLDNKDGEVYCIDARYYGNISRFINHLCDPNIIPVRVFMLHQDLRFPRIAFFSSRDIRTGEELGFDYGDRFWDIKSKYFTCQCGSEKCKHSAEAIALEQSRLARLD
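AlphaScreen read-out: biotin-H3K9 peptide (500 nM) methylation by 20 nM enzyme with 20 uM SAM, 2 h at room temperature after 15 min compound preincubation; anti-monomethyl H3K9 antibody plus donor/acceptor beads, 10 min dark.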
BAZ2B block: inhibitors of human BAZ2B bromodomain | Q9UIF8 | AlphaScreen BAZ2B-H3K14Ac peptide displacement | Potency, µM (doses to about 114 µM), for the others: at the top dose activity change, negative = inhibition, hits mostly inhibitors | 360,000 tested, 4.4% active | AID 504333; note: % is set by controls: 0 for no effect and ±100 for the full control effect; nearly all actives have a fitted effect of over 60% in size
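Complex of BAZ2B and biotin-H3K14Ac (50 nM apiece) forms over 30 min at RT, then faces library compounds up to 110 uM for another 30 min; AlphaScreen beads added, 20 min dark incubation, luminescence read.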
TDP1 inh: inhibitors of human tyrosyl-DNA phosphodiesterase TDP1 | 350,000 tested, 0.28% active | recombinant TDP1, AlphaScreen DNA substrate cleavage | Q9NUW8 | AID 485290 | Potency, µM (titrated, usually from 130 µM), inactives show at the top dose activity change, negative = inhibition, most hits filed as inhibitors; note: % is set by controls: 0 for no effect and ±100 for the full control effect; nearly all actives have a fitted effect of over 40% in size
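Recombinant E. coli-expressed Tdp1 (1 nM) preincubated with compound 15 min at RT, then 5'-biotin/3'-phosphotyrosine-FITC DNA substrate (15 nM) added for 5 min. AlphaScreen beads (10 ug/ml) added, 10 min RT; tyrosine-FITC cleavage read as signal loss.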
Sfp inh: Sfp phosphopantetheinyl transferase inhibition | Potency, µM, for the others: largest response in the series, negative = inhibition, hits mostly inhibitors | AID 1490 | Biochemical Sfp PPTase activity, qHTS | 310,000 tested, 3.5% active | Q9F4F7;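 note: the enzyme is Sfp with the accession as filed and its product quenches rhodamine fluorescence; 0% = enzyme reaction without inhibitor and -100% = no enzyme wells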
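After 15 min at room temperature with compound, 15 nM Sfp received 5 uM rhodamine-CoA plus 12.5 uM BHQ-2-ybbR (50 mM Hepes pH 7.6, 10 mM MgCl2). Rate came from the fluorescence difference over 30 min, ex 525/em 598 nm.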
Numbers without * were called inactive; ? = inconclusive; / = not tested or not shown; [ ] = remark or other dose. Calls come from the whole dose curve; as a rule, active = well fitted curve in the direction sought with a large enough effect; inconclusive = small, poorly fitted or top-dose-only effect, or another doubt; inactive = no such curve, though single readings can be large; an effect the other way counts as inactive or inconclusive. Potency is the fitted concentration of half-maximal effect.

SMILES | HP1b chromo inh | JMJD2A Tudor | G9a inh | BAZ2B block | TDP1 inh | Sfp inh
O=C(NCC(=O)N1CCN(c2ccc(C(F)(F)F)cn2)CC1)c1ccc(Br)o1 | 17.2% | -2.6% | -6.6%[12.7 µM] | 4.3% | 0.6% | /
O=C(Cc1ccc(Cl)cc1Cl)Nc1cccc(S(=O)(=O)Nc2ccccc2F)c1 | ? | ? | 1.58µM* | ? | 2.7% | 8.91µM*
COc1cc(/C=N/NC2=NCCCCC2)ccc1O | 37.6% | -3.9% | 56.2µM* | -3.6% | 2.4% | 12.1%
Cn1cccc1Cc1nnc(SCC(N)=O)n1-c1ccc(F)cc1 | 40.6% | -13.4% | 89.1µM* | -6.0% | 5.3% | -29.5%
CCC(CO)Oc1cc(NCc2ccc(O)cc2)c2ncn(C(C)C)c2c1 (stereo not given) | 10.2% | ? | / | / | 3.7% | /
COc1cccc(Cn2c(CNS(=O)(=O)c3ccc4c(c3)CCCC4)nc3cccnc32)c1 | 14.4%[57 µM] | -27.7% | 10.3%[59 µM] | -13.4% | 4.4% | /
OCC1O[C@H]([S-])[C@H](O)[C@@H](O)[C@@H]1O.[Au+] (stereo not given in full) | / | / | 0.212µM* | / | / | /
COc1ccc(C(=O)NC2CCCc3c2cnn3-c2cc(F)cc(F)c2)c(OC)c1OC (stereo not given) | 44.9% | -13.1% | 13.8% | -23.1% | 2.2% | 3.8%
C/C=C\C=C/C(=O)Nc1cccc(C2=NOC3(C2)C[C@H](C(N)=O)N(C(=O)Cc2ccc([N+](=O)[O-])cc2)C3)c1 (stereo not given in full) | ? | 79.4µM* | ? | -22.0% | 3.5% | 12.6µM*
CN1CCN(c2ccc(NC(=S)NC(=O)c3cccc4c(Br)cccc34)cc2)CC1 | 7.5% | -32.3% | 6.31µM* | ? | 4.4% | 5.7%
Cc1cc(C)nc(SCC(=O)Nc2ccccc2[N+](=O)[O-])n1 | -3.0% | -3.6% | 8.0% | -25.1% | 0.0% | 18.0%
COC(=O)C(Cc1c[nH]c2ccccc12)N1CCS(=O)(=O)CC1 (stereo not given) | 11.6% | -17.4% | 18.0% | -10.7% | 2.7% | 12.8%
O=C(Cc1cccc(NC(=O)C2CCN(C(=O)C3CCCCC3)CC2)c1)Nc1cccc(C(=O)N2CCCC2)c1 | 30.8% | -11.3% | 18.0%[2.33 µM] | 0.7% | -0.7% | /
CCOC(=O)C(=O)NNc1cccc(C)c1C | 15.5% | -12.9% | 0.631µM* | 1.0% | 2.7% | -1.3%
CCC(=O)N1CCc2cc(Br)cc(S(=O)(=O)N3CCCC(C(=O)Nc4ccc(OC)cc4OC)C3)c21 (stereo not given) | 16.5% | -20.5% | 5.3%[59 µM] | -4.2% | 1.8% | /
NC(=O)c1ncn([C@@H]2O[C@H](CNCc3cc(Cl)ccc3OCc3ccc(Cl)cc3)[C@@H](O)[C@H]2O)n1 | 10.6% | -25.3% | / | / | / | /
CC1=NOC2(C1)N(C)c1ccccc1C2(C)C (stereo not given) | 19.0% | -16.7% | -9.6%[59 µM] | 17.8% | -2.1% | -10.7%
Cc1nnc(SCC(=O)Nc2ccccc2F)n1-c1ccc(F)cc1 | 74.5% | -2.3% | 13.4% | -13.6% | / | 15.0%
C=C(CN(C)C)C(=O)c1ccc(OC2OC(COC(C)=O)C(OC(C)=O)C(OC(C)=O)C2OC(C)=O)cc1 (stereo not given) | 56.2µM* | 89.1µM* | / | / | / | /
CCOc1ccc(S(=O)(=O)N2CCOCC2)cc1NC(=O)C1CSC2(C)CCC(=O)N12 (stereo not given) | 15.4% | -2.1% | 44.7µM* | -17.4% | 1.3% | /
CCCc1nnc(NC(=O)Cn2c(=O)oc3cc(Br)ccc32)s1 | 5.9% | -6.5% | 28.2µM* | -8.7% | -2.2% | ?
O=C(CSc1ccc2nnc(-c3cccnc3)n2n1)Nc1cccc(F)c1 | 28.9% | -14.4% | ? | -18.5% | 9.2% | 17.0%
COc1ccc(-c2cc(C(=O)NCCN3CCOCC3)c3ccccc3n2)cc1 | 28.8% | -3.3% | 4.4% | 1.9% | -7.7% | 9.9%
O=C(c1ccco1)[C@@H]1[C@@H]2C(=O)N(c3ccc(F)cc3)C(=O)[C@@H]2C2c3ccccc3C=CN21 (stereo not given in full) | / | / | 3.16µM* | ? | 10.0% | -28.6%
Nc1ccc(Nc2nc(-c3ccncc3)cs2)cc1 | -31.1% | 56.2µM* | 39.8µM* | ? | 9.3% | -4.0%
COc1cc(C(C)=O)ccc1OCC(O)CNCC(O)c1ccccc1 (stereo not given) | ? | 28.2µM* | 23.6% | 56.2µM* | / | -23.2%
Cc1ccccc1Nc1nnc(SCC(=O)Nc2ccccc2[N+](=O)[O-])s1 | ? | ? | 44.7µM* | ? | -0.6% | 3.6%
